Experimental data published in PubChem BioAssay (NCI).
The panel holds about 83,000 compounds, 20% with a hit somewhere; the sample as a whole holds those more often.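 In brief: 96-well plates, 48 h treatment, single concentration, percent growth endpoint.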 Unmarked numbers belong to inactive results. Calls of active or inactive are those of the source. The calls were made as follows: active = growth percent below 10; inactive = the rest.

Experiments:
Assay in all cases: NCI-60 one-dose screen, 48 h (100 = growth as untreated, 0 = no growth, -100 = all killed)
Conditions in all cases: 10 µM unless noted
DU-145 prostate = tested on: DU-145 prostate
K-562 leukemia = tested on: K-562 leukemia
MALME-3M melanoma = tested on: MALME-3M melanoma
MDA-MB-231 breast = tested on: MDA-MB-231 breast
RXF 393 renal = tested on: RXF 393 renal
SF-268 CNS = tested on: SF-268 CNS
SF-295 CNS = tested on: SF-295 CNS
SF-539 CNS = tested on: SF-539 CNS
UACC-257 melanoma = tested on: UACC-257 melanoma
M14 melanoma = tested on: M14 melanoma
HCT-15 colon = tested on: HCT-15 colon
HT29 colon = tested on: HT29 colon
SNB-75 CNS = tested on: SNB-75 CNS
SNB-19 CNS = tested on: SNB-19 CNS
U251 CNS = tested on: U251 CNS
PC-3 prostate = tested on: PC-3 prostate
SK-MEL-5 melanoma = tested on: SK-MEL-5 melanoma
UACC-62 melanoma = tested on: UACC-62 melanoma
LOX IMVI melanoma = tested on: LOX IMVI melanoma
SK-MEL-28 melanoma = tested on: SK-MEL-28 melanoma

SMILES | growth (DU-145 prostate) | growth (K-562 leukemia) | growth (MALME-3M melanoma) | growth (MDA-MB-231 breast) | growth (RXF 393 renal) | growth (SF-268 CNS) | growth (SF-295 CNS) | growth (SF-539 CNS) | growth (UACC-257 melanoma) | growth (M14 melanoma) | growth (HCT-15 colon) | growth (HT29 colon) | growth (SNB-75 CNS) | growth (SNB-19 CNS) | growth (U251 CNS) | growth (PC-3 prostate) | growth (SK-MEL-5 melanoma) | growth (UACC-62 melanoma) | growth (LOX IMVI melanoma) | growth (SK-MEL-28 melanoma)
N=C1C(c2nc(-c3ccc(Br)cc3)cs2)=C(O)CN1Cc1cccnc1 | 11.9% | 49.8% | 34.1% | 78.7% | 67.1% | 38% | 37.2% | 60.5% | 81% | 69.3% | 87.5% | 65.4% | 15.5% | 75.9% | 56.7% | -6.43% (active) | 79.6% | 78.2% | 85.3% | 48.5%
Cc1cccc(Cc2cnc(NC(=O)/C=C/c3ccco3)s2)c1 | 15.9% | 8.09% (active) | 54.8% | 56.5% | -0.566% (active) | 49.4% | 6.75% (active) | -19.9% (active) | 41.3% | 10.3% | 12.8% | 6.71% (active) | 16.8% | 52.2% | 20.6% | 27.2% | 11.2% | 28.1% | 18.8% | 62.2%
Cc1ccc(S(=O)(=O)Oc2cc(OS(=O)(=O)c3ccc(C)cc3)cc(OS(=O)(=O)c3ccc(C)cc3)c2)cc1 | 108% | 94.4% | 133% | 92.2% | 99.6% | 99% | 86.9% | 95% | 104% | 108% | 98.1% | 98.7% | 95.4% | 104% | 108% | 86.9% | 94.4% | 86.1% | 98.1% | 112%
O=C(O)C1CCC(=O)N1C(=O)OCc1ccccc1 (stereo not given) | 117% | 92.4% | 96.2% | 112% | 96.6% | 111% | 106% | 96.9% | 95.4% | 102% | 97.3% | 101% | 80.9% | 97.8% | 102% | 100% | 105% | 87% | 98% | 140%
COc1ccc(NC(=O)c2nc(-c3cc(OC)c(OC)c(OC)c3)n(-c3cccc4ccccc34)n2)cc1OC | 70.4% | 35.4% | 52.8% | 27% | 66.1% | 58.6% | 52.6% | 35% | 57.5% | 48% | 14.5% | 30% | 24.4% | 52.3% | 52.4% | 39.8% | 32.4% | 31% | 25.2% | 55.4%
CCCCC1CCCCN1C(=O)OCC (stereo not given) | 108% | 107% | 108% | 107% | 152% | 106% | 127% | 99.7% | 108% | 101% | 103% | 94.1% | 97.8% | 106% | 96.1% | 93.5% | 111% | 107% | 101% | 104%
c1ccc(Nc2nc(-c3ccccn3)cs2)nc1 | 26.5% | 17.2% | 9.26% (active) | 38.9% | -18.8% (active) | 20.7% | 11.9% | 0.697% (active) | 11.5% | -32.8% (active) | 20.1% | 27.4% | 42.7% | 18.6% | 7.62% (active) | 38% | 11% | -14.6% (active) | 1.84% (active) | 50.3%
O=C(Cc1ccc(F)c(F)c1)Nc1cc(C2(C(F)(F)F)CC2)nn1Cc1ccccc1 | 20.5% | 13.3% | -37.7% (active) | -70.7% (active) | -26.9% (active) | 9.11% (active) | -1.31% (active) | 16.3% | -14.6% (active) | 20.2% | 6.24% (active) | 17.6% | -14.9% (active) | 13.3% | 4.6% (active) | -6.07% (active) | -80.8% (active) | -10.3% (active) | 5.44% (active) | 18.6%
COC(=O)c1c2c(c[n+]([O-])c1C)C(=O)C=CC2=O | 74.1% | 2.05% (active) | -97.1% (active) | 49.9% | 57.3% | 68.7% | 103% | 83.5% | -35.1% (active) | -64.5% (active) | 12.4% | 106% | 125% | 79.8% | 37.7% | 65.8% | 72% | 0.925% (active) | 47.3% | 49%
COc1cc(-c2nn(-c3ccccc3)cc2-c2ccnc(NCCNS(=O)(=O)c3ccc(Cl)cc3)n2)ccc1Cl | 50.7% | 27.7% | 70% | 53.5% | 34.9% | 41.2% | 30.6% | 60.3% | 34.8% | 24.3% | 30.3% | 11.3% | 49.1% | 49.9% | 28.4% | 18.3% | 32.6% | 41% | 32.3% | 49.2%
CC1(c2ccccc2)NC(=O)N(NC(=O)CSc2nc(-c3cccs3)nc3ccccc23)C1=O (stereo not given) | 106% | 88.8% | 100% | 90.9% | 78.1% | 97.8% | 99.3% | 95% | 83.5% | 109% | 91.2% | 108% | 96.4% | 92.2% | 94.6% | 90.8% | 85.2% | 69% | 95.9% | 115%
COc1cc(/C=N/NC(=O)Cn2c(C(C)C)nc3ccccc32)ccc1O | 110% | 100% | 105% | 95.5% | 95.7% | 91.2% | 104% | 94.4% | 98.2% | 92.6% | 98.7% | 98.2% | 81.5% | 99.4% | 110% | 94.8% | 97.6% | 89.8% | 102% | 109%
CCOc1ccccc1-n1c(CN2CCN(C(=O)COc3ccc(CNCCCCCCN4C5CCCC4CC(OC(=O)Nc4cc(C)ccc4OC)C5)cc3)CC2)nc2ccccc2c1=O (stereo not given) | -98.5% (active) | -56.9% (active) | -84.9% (active) | -91.1% (active) | -76.8% (active) | -77.1% (active) | -92.6% (active) | -92.8% (active) | -95.6% (active) | -77.6% (active) | -84.4% (active) | -85.6% (active) | -99.2% (active) | -89.9% (active) | -99.2% (active) | -85.6% (active) | -96.5% (active) | -89.3% (active) | -92% (active) | -93% (active)
C=CCSc1nc2ccccc2cc1/C=N/O | 110% | 92.3% | 129% | 97.6% | 68.8% | 90.8% | 94.7% | 104% | 87.6% | 91% | 95.8% | 92.7% | 58% | 89.3% | 86.6% | 83.1% | 96.3% | 71.2% | 85.9% | 88%
CCCCCCCC/C=C\CCCCCCCCOc1ccccc1CC(=O)NCC[N+](C)(C)C | 80.1% | 54.6% | 89.8% | 72.9% | 16.6% | 65.9% | 63.8% | 77.5% | 88.9% | 57.4% | 56.6% | 33.4% | 45.9% | 25.3% | 12.7% | 4.4% (active) | 74.7% | 66.5% | 74.1% | 88.8%
